This is a sample that favours compounds with a hit; in the whole collection about 0.54% have one here.
BCR signal inh: blocks chronic active B-cell receptor signaling | ABC-DLBCL IkBa-CBG/CBR reporter, luminescence ratio, 4 h | Potency, µM (highest dose often 46.1 µM), for inactives: at the top dose activity change, negative = inhibition, usual class: inhibitors | 0.05% of 340,000 active | AID 493014; active means well fitted inhibition curve with a large enough effect in the signal ratio, with a control signal flat, not every such curve was filed as active; inconclusive means small, poorly fitted or top-dose-only effect, or effect the other way, or a change in a side signal; the % refers to the signal ratio;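 further: potency means the concentration at half of the fitted maximal effect; plate controls were basal doxycycline-induced cells for no effect and cells given 10 µM MG132 for full effect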
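TMD8 human ABC-DLBCL cells with doxycycline-inducible IκBα–green luciferase fusion and unfused red luciferase, in 0.5% FBS medium; compounds up to 46 uM, 4 h at 37C. Green/red luminescence ratio, filter-overlap corrected, fitted to concentration-response curves.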
Vif-APOBEC3F blk: blocks the Vif interaction with APOBEC3F; Potency, µM (titrated, usually from 46.1 µM), for inactives: at the top dose activity, negative = active; 0.2% of 390,000 active; HeLa A3F-eYFP + Vif (tagged APOBEC3F with the HIV-1 protein that degrades it), YFP fluorescence increase; further: potency means the concentration at half of the fitted maximal effect; % of control where 0% means no effect; nearly all actives have a fitted effect of over 65% in size
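HeLa cells stably expressing Vif plus C-terminally eYFP-tagged A3F were seeded, incubated overnight at 37 deg C, dosed with compound, incubated overnight again at 37 deg C. Yellow fluorescence (Ex 488/Em 500-530) reported blocked Vif-mediated A3F-eYFP degradation.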
MBNL1 CUG block: blocks human MBNL1 binding to CUG repeat RNA; TR-FRET MBNL1-His/biotin-(CUG)12 binding, 665/545 ratio; Potency, µM (titrated, usually from 57.5 µM), without a hit: top-dose activity change, negative = inhibition, hits mostly inhibitors; 0.036% of 280,000 active; AID 2675; active means well fitted inhibition curve with a large enough effect in the signal ratio, with a control signal flat, not every such curve was filed as active; inconclusive means small, poorly fitted or top-dose-only effect, or effect the other way, or a change in a side signal; inactive means no such curve, though single readings can be large or run the other way; the % refers to the signal ratio; further: potency means the concentration at half of the fitted maximal effect; on the % scale 0 is the no-effect control and ±100 the full control effect
Target sequence (Q9NR56 whole entry, looked up): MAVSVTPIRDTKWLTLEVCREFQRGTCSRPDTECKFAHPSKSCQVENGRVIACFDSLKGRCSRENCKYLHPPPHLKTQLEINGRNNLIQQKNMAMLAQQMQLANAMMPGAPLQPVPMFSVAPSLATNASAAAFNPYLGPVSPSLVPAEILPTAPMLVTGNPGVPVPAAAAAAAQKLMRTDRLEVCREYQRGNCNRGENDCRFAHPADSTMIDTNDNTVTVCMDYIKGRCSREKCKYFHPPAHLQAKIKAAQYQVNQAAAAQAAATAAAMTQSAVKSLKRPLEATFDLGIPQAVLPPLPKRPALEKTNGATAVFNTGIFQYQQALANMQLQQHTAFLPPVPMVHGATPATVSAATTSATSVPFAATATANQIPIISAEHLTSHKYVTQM
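TR-FRET readout: Ex 340 nm, 665/545 nm emission ratio, normalized to buffer-only (basal) and MBNL1-(CUG)12 controls. Complex of MBNL1-His with Biotin-(CUG)12, compounds 92 nM–58 uM, incubated 60 min at room temperature.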
Vif-A3G inh: inhibitors of Vif-APOBEC3G interaction. Q9HC16. HeLa A3G-eYFP + Vif (tagged APOBEC3G with the HIV-1 protein that degrades it), YFP fluorescence, overnight. Potency, µM (series often up to 46.1 µM), for inactives: at the top dose activity, negative = active, most hits filed as inhibitors. 0.076% of 410,000 active; further: potency means the concentration at half of the fitted maximal effect; on the % scale 0 is the no-effect control and ±100 the full control effect; nearly all actives have a fitted effect of over 60% in size
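Read-out is eYFP fluorescence (Ex 488/Em 500-530) from Vif-expressing HeLa A3G-eYFP cells; more signal means A3G escaped Vif-mediated degradation. Cells plated overnight, compound pinned in, incubated overnight at 37 deg C.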
TCR act: T cell receptor activation | AID 504894 | primary human leukocytes, anti-CD3, IL-2 HTRF, 48 h | 330,000 tested, under 10 active | Potency, µM (doses to about 9.22 µM), for inactives: top-dose activation of IL-2 secretion, most hits filed as activators; further: % of control where 0% means no effect
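IL-2 produced over 48 hr by a-CD3 bead-stimulated primary human leukocytes exposed to compounds was detected with a homogeneous time-resolved FRET immunoassay, 665nm acceptor signal after 320nm excitation.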
uPA surface inh: blocks generation of uPA at the cell surface. cell surface uPA generation assay, qHTS. 0.31% of 330,000 active. Potency, µM (highest dose often 38.3 µM), without a hit: top-dose activity change, negative = inhibition, usual class: inhibitors; active means well fitted inhibition curve with a large enough effect; inconclusive means small, poorly fitted or top-dose-only effect; inactive means no such curve, though single readings can be large or run the other way; tested in mouse RAW 264.7 cells; further: potency means the concentration at half of the fitted maximal effect; on the % scale 0 is the no-effect control and ±100 the full control effect; nearly all actives have a fitted effect of over 55% in size
Starred values were filed as active, the others as inactive; ? = inconclusive; · = not tested or not shown; [ ] = another dose, or the depositor's remark. Unless noted, the call rests on the fitted dose curve; in most records, active means well fitted curve in the direction sought with a large enough effect; inconclusive means small, poorly fitted or top-dose-only effect, or another doubt; inactive means no such curve, though single readings can be large; an effect the other way counts as inactive or inconclusive.

SMILES	BCR signal inh	Vif-APOBEC3F blk	MBNL1 CUG block	Vif-A3G inh	TCR act	uPA surface inh
CCn1c2ccccc2c2cc(NC(=O)c3ccc(=O)oc3)ccc21	?	11µM*	·	-22%	3%	-2%
COc1ccc(C(=O)c2sc3nc4c(c(C(F)(F)F)c3c2N)CN(C(C)=O)CC4)cc1OC	·	22µM*	·	?	·	·
CC1=C(C(=O)OCc2ccc3nsnc3c2)N2C(=O)[C@@H](NC(=O)OCc3ccc4nsnc4c3)[C@H]2SC1	·	·	·	0%	·	·
O=C(NCc1ccco1)c1cccc2c1C(=O)c1ccc(N3CCC(Cc4ccccc4)CC3)cc1S2(=O)=O	0%	10µM*	·	?	8%	?
C=CCn1c2ccccc2c(=O)c2cc(C#CC3(O)CCCCC3)ccc21	?	7%	?	-1%	7%	?
Cc1cc(C)nc(/N=C(\N)Nc2cccc(OCc3ccccc3)c2)n1	?	?	2%	?	4%	7.1µM*
CCOC(=O)C[C@H]1c2cc(F)ccc2S(=O)(=O)N1Cc1cc(OC)c(OC)c(OC)c1	·	·	·	1%	·	·
CC(=O)N1CCN(/[N+]([O-])=N/Oc2ccc([N+](=O)[O-])cc2[N+](=O)[O-])CC1	·	·	·	-12%	·	·
CCOC(=O)N1CCN(c2c(NCc3ccc(F)cc3)c(=O)c2=O)CC1	?	-16%	3%	?	-1%	-13%
Cc1[nH]c(=O)[nH]c1C(=O)CCCCC(=O)O	0%	1%	0.089µM*	-4%	-3%[46.1 µM]	-2%
CC(C(=O)c1ccccc1)[n+]1ccc(Cl)c2ccc(Cl)cc21 (stereo not given)	·	·	·	-6%	·	·
COc1cc2c(C#N)c(N3CCOCC3)nc(N)c2c(N)n1	?	-6%	-11%	0%	2%	-11%
CC(=O)c1sc2nc(-c3cccs3)cc(C(F)(F)F)c2c1N	2%	5µM*	27%	?	-8%	3%
COc1ccc(N/C=C/C(=O)c2ccccc2)cc1	?	-18%	16%	-5%	1%	10µM*
O=C(Nc1cccc(O)c1)c1ccccc1[N+](=O)[O-]	?	-2%	?	0%	2%	3%
S=C(NCCCc1cnc[nH]1)NCCCN(Cc1ccc(Cl)cc1)c1ccc(Br)cc1	·	·	·	-11%	·	·
O=C(N/N=C/c1cc(Cl)cc(Cl)c1O)c1ccncc1	13%	18%	·	-7%	-5%	3.2µM*
CN1/C(=C\C=C2/SC(=S)NC2=O)C(C)(C)c2ccccc21	18%	?	?	7.9µM*	9%	?
CCCCCCCCCCCCCCCCOC(=O)N1CCN(/[N+]([O-])=N/Oc2ccc([N+](=O)[O-])cc2[N+](C)=O)CC1	·	·	·	-1%	·	·
O=C(C[N+]12CCCc3cccc(c31)CCC2)c1ccc2ccc3cccc4ccc1c2c34	·	·	·	-29%	·	·
Cc1cccc(/C=C/C(=O)c2ccc([N+](=O)[O-])o2)c1	-28%	-1%	·	?	-6%	7.1µM*
O=C1COc2ccc(C(=O)CSc3nc4ccccc4c(=O)n3-c3ccc(Cl)c(Cl)c3)cc2N1	-11%	10µM*	-7%	?	3%	2%
CC1=C(C(=O)OCc2ccccc2)N2C(=O)[C@@H](NC(=O)OCc3ccccc3)[C@H]2SC1	·	·	·	2%	·	·
COc1cccc(CNC(=O)CCC2CCCN(C/C=C/c3ccccc3OC)C2)c1 (stereo not given)	?	9%	7%	0%	4%	-7%
C=C1C=C(C(F)F)n2ncc(C(=O)N3CCCCC3)c2N1	·	·	·	1%	·	·
O=C(NCc1cccc(C(F)(F)F)c1)c1cccc2c1C(=O)c1ccc(N3CCC(Cc4ccccc4)CC3)cc1S2(=O)=O	0%	22µM*	·	?	-7%	-2%
O=C(NCc1ccco1)c1cc([N+](=O)[O-])ccc1N1CCCCC1	1%	4%	?	-2%	0%[46.1 µM]	-18%
COC(=O)c1cc(NC(=O)c2ccccc2)c(=O)oc1/C=C/Nc1ccc(Oc2ccccc2)cc1	1%	8.9µM*	·	?	-6%	0%
O=C(N/N=C/c1cccc2cccnc12)c1ccccc1O	?	0%	?	0%	-5%	5µM*
CC1CCc2c(sc(NC(=O)CSc3ncn[nH]3)c2C#N)C1 (stereo not given)	?	-10%	16%	-19%	-2%	?

High-throughput results deposited in PubChem BioAssay by National Center for Advancing Translational Sciences (NCATS).
